In the supplement of paper PMC10849652:
Of roughly 7,900 targets only a part is listed; those with a hit were picked by preference. About 0.6% of all pairs of compound and target were hits.

Tests used:
Test in all cases: log2 fold change, soluble protein after heating vs DMSO (PISA); higher = thermal stabilisation; K562 cells, 10 uM, 30 min; active = over 0.2 and 3.5 SD of the protein, either way, in both replicates (recomputed)
bafetinib = compound: Cc1ccc(NC(=O)c2ccc(CN3CC[C@H](N(C)C)C3)c(C(F)(F)F)c2)cc1Nc1nccc(-c2cncnc2)n1 [bafetinib]
Summary of the method: (§1)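 Values are thermal stability changes relative to control samples and are taken from duplicates. They are stated as log2 fold changes. Before quantification by TMTpro 16plex LC-MS/MS with equalised channel sums, K562 cells at 2×10^6 cells/mL were treated with 10 μM compound for 30 min, heated in aliquots for 3 min across 48°C-58°C, pooled, extracted in PBS with 0.5% NP-40 at 4°C, and centrifuged at 21,000xg for 90 min to give the soluble supernatant.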

[1] = compound: Cc1cccc(CC(=O)N2CCc3c2ccc(-c2cn(C)c4ncnc(N)c24)c3F)n1
Summary of the method: as §1

nilotinib = compound: Cc1cn(-c2cc(NC(=O)c3ccc(C)c(Nc4nccc(-c5cccnc5)n4)c3)cc(C(F)(F)F)c2)cn1 [nilotinib]
Summary of the method: as §1

[2] = compound: Cc1nc(Nc2n[nH]c3c2CN(C(=O)N[C@H](CN(C)C)c2ccccc2)C3(C)C)c2sccc2n1
Summary of the method: as §1

dasatinib = compound: Cc1nc(Nc2ncc(C(=O)Nc3c(C)cccc3Cl)s2)cc(N2CCN(CCO)CC2)n1 [dasatinib]
Summary of the method: as §1

[3] = compound: Cc1ncc(-c2ccnc(Nc3ccc(S(C)(=O)=O)cc3)n2)n1C(C)C
Summary of the method: as §1

[4] = compound: Cn1cc(-c2ccc3c(c2)CCN3C(=O)Cc2cccc(C(F)(F)F)c2)c2c(N)ncnc21
Summary of the method: as §1

[5] = compound: Cn1cc(-c2ccc3nnc(C(F)(F)c4ccc5ncccc5c4)n3n2)cn1
Summary of the method: as §1

tipifarnib = compound: Cn1cncc1[C@@](N)(c1ccc(Cl)cc1)c1ccc2c(c1)c(-c1cccc(Cl)c1)cc(=O)n2C [tipifarnib]
Summary of the method: as §1

mubritinib = compound: FC(F)(F)c1ccc(/C=C/c2nc(COc3ccc(CCCCn4ccnn4)cc3)co2)cc1 [mubritinib]
Summary of the method: as §1

[6] = compound: NC(=O)Nc1cc(-c2cccc(F)c2)sc1C(=O)N[C@H]1CCCNC1
Summary of the method: as §1

[7] = compound: NC(=O)c1cnc(N[C@@H]2CCCC[C@@H]2N)nc1Nc1cccc(-n2nccn2)c1
Summary of the method: as §1

[8] = compound: NC1(c2ccc(-c3nc4ccn5c(=O)[nH]nc5c4cc3-c3ccccc3)cc2)CCC1
Summary of the method: as §1

[9] = compound: NCC(=O)Nc1ccc(-n2nc(C(F)(F)F)cc2-c2ccc3c(ccc4ccccc43)c2)cc1
Summary of the method: as §1

entinostat = compound: Nc1ccccc1NC(=O)c1ccc(CNC(=O)OCc2cccnc2)cc1 [entinostat]
Summary of the method: as §1

vorinostat = compound: O=C(CCCCCCC(=O)Nc1ccccc1)NO [vorinostat]
Summary of the method: as §1

citarinostat = compound: O=C(CCCCCCNC(=O)c1cnc(N(c2ccccc2)c2ccccc2Cl)nc1)NO [citarinostat]
Summary of the method: as §1

silmitasertib = compound: O=C(O)c1ccc2c(c1)nc(Nc1cccc(Cl)c1)c1ccncc12 [silmitasertib]
Summary of the method: as §1

[10] = compound: O=C1NC(=O)C(c2cnc3ccccn23)=C1c1cn2c3c(cc(F)cc13)CN(C(=O)N1CCCCC1)CC2
Summary of the method: as §1

[11] = compound: c1cc(OCCN2CCCCC2)cc(-c2n[nH]c3ccc(-c4nnc[nH]4)cc23)c1
Summary of the method: as §1

Measured: log2 fold change

TXN2 (UniProt Q99757)
UniProt Q99757, sequence (Q99757 whole entry, looked up): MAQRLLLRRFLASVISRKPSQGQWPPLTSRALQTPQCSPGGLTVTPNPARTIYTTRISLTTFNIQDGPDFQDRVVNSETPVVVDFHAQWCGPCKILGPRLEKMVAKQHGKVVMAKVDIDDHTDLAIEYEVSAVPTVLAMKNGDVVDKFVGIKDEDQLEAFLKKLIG
inactive: bafetinib -0.105 | [1] -0.104 | nilotinib 0.034 | [2] -0.005 | dasatinib 0.083 | [3] -0.048 | [4] 0.227 | [5] 0.013 | tipifarnib 0.059 | mubritinib 0.009 | [6] -0.039 | [7] -0.009 | [8] 0.088 | [9] 0.049 | entinostat 0.023 | vorinostat -0.072 | citarinostat 0.054 | silmitasertib -0.072 | [10] -0.09 | [11] -0.036

TRAPPC11 (UniProt Q7Z392)
UniProt Q7Z392, sequence (Q7Z392 whole entry, looked up): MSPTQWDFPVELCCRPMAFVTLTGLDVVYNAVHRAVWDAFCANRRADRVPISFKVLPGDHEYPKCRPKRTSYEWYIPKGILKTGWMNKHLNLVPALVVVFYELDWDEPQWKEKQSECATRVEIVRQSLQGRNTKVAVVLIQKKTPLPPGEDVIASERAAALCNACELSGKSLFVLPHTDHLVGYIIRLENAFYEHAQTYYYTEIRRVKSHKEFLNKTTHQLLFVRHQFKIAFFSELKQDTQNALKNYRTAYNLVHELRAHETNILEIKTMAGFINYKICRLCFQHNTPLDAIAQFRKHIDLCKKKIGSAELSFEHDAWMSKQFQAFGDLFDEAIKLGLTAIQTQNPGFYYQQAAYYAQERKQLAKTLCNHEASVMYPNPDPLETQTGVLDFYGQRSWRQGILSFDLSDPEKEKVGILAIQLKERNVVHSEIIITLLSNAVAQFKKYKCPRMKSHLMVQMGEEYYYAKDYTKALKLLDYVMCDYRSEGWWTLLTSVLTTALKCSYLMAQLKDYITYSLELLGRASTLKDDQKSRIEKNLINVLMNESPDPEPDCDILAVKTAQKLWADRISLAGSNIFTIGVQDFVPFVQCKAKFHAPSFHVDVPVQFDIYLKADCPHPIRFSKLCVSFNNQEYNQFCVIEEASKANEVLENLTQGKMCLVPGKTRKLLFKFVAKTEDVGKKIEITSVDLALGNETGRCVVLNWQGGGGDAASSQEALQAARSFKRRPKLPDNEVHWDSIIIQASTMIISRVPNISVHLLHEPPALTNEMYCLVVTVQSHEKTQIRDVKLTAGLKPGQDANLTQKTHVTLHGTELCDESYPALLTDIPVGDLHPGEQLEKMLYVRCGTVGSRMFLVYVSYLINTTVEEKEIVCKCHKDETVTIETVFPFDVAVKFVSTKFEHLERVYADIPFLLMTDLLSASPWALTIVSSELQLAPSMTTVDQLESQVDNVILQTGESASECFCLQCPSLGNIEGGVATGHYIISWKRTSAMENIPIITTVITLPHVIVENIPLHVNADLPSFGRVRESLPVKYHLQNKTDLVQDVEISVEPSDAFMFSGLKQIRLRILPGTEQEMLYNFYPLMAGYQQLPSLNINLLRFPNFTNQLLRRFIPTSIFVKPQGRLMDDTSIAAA
inactive: bafetinib 0.065 | [1] 0.05 | nilotinib -0.098 | [2] -0.129 | dasatinib -0.159 | [3] 0.01 | [4] -0.04 | [5] -0.03 | tipifarnib -0.06 | mubritinib 0.04 | [6] -0.033 | [7] -0.11 | [8] -0.187 | [9] 0.007 | entinostat 0.011 | vorinostat 0.012 | citarinostat -0.006 | silmitasertib 0.044 | [10] -0.036 | [11] -0.053

TMEM208 (UniProt Q9BTX3)
UniProt Q9BTX3, sequence (Q9BTX3 whole entry, looked up): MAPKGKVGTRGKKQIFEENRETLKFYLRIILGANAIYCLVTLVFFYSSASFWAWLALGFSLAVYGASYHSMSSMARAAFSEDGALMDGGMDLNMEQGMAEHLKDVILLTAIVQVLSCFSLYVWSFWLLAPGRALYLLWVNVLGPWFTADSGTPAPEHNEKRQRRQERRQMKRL
inactive: bafetinib -0.131 | [1] 0.097 | nilotinib -0.101 | [2] 0.092 | dasatinib -0.19 | [3] 0.185 | [4] -0.024 | [5] 0.01 | tipifarnib -0.223 | mubritinib 0.062 | [6] 0.038 | [7] -0.133 | [8] -0.28 | [9] -0.181 | entinostat -0.01 | vorinostat 0.187 | citarinostat 0.036 | silmitasertib 0.048 | [10] 0.02 | [11] -0.09

TOM1 isoform 2 (UniProt O60784)
UniProt O60784, sequence (O60784 whole entry, looked up): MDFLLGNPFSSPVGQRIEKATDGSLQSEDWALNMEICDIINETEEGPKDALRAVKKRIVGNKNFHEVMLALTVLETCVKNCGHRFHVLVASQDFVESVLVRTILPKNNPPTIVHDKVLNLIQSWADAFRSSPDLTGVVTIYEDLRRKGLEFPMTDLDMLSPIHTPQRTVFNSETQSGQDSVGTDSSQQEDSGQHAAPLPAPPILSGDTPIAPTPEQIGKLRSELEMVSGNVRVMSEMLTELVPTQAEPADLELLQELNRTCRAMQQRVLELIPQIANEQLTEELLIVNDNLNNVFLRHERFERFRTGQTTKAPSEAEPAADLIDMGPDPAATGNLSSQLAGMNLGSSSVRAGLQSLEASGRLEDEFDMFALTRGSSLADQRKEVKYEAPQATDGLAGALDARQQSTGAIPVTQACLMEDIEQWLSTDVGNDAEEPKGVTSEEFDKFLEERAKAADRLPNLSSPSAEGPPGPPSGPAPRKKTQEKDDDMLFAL
inactive: bafetinib -0.122 | [1] 0.026 | nilotinib -0.055 | [2] -0.104 | dasatinib -0.034 | [3] 0.116 | [4] -0.015 | [5] -0.012 | tipifarnib 0.022 | mubritinib -0.033 | [6] -0.002 | [7] -0.104 | [8] -0.066 | [9] -0.082 | entinostat -0.045 | vorinostat -0.119 | citarinostat 0.056 | silmitasertib -0.019 | [10] -0.026 | [11] -0.081

TNPO3 (UniProt Q9Y5L0)
UniProt Q9Y5L0, sequence (Q9Y5L0 whole entry, looked up): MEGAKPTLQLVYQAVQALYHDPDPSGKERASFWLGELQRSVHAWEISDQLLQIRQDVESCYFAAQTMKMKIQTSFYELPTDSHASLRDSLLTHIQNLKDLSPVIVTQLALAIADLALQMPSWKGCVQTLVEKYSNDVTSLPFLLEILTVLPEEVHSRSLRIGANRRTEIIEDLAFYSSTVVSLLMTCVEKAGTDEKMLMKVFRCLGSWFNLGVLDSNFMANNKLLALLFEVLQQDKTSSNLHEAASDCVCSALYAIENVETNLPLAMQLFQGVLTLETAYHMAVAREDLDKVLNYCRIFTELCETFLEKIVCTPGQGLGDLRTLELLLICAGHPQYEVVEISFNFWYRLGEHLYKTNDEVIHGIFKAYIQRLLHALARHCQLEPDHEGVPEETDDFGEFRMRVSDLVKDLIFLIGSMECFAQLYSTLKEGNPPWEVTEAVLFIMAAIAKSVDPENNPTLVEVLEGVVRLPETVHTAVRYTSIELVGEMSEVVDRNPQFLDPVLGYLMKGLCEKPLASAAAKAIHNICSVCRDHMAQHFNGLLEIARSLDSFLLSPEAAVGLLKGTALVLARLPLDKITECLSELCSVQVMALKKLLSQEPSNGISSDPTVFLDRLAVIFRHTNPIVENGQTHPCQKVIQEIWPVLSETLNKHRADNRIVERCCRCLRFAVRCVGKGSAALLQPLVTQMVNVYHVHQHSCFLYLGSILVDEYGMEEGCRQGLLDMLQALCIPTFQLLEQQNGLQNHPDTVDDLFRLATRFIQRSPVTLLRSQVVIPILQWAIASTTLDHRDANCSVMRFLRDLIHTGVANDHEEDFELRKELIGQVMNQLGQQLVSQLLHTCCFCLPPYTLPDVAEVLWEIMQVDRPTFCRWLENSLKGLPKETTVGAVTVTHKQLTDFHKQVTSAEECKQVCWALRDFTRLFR
inactive: bafetinib -0.057 | [1] 0.041 | nilotinib -0.052 | [2] -0.123 | dasatinib -0.103 | [3] -0.028 | [4] -0.001 | [5] -0.014 | tipifarnib -0.121 | mubritinib 0.061 | [6] 0.026 | [7] -0.018 | [9] -0.024 | entinostat 0.049 | vorinostat 0.076 | citarinostat 0.058 | silmitasertib -0.024 | [10] -0.06 | [11] -0.059
active: [8] -0.221

TNNC2 (UniProt P02585)
UniProt P02585, sequence (P02585 whole entry, looked up): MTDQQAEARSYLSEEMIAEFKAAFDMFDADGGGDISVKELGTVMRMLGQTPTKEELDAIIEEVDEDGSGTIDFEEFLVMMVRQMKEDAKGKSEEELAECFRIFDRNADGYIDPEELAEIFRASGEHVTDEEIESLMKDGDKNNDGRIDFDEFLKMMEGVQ
inactive: bafetinib -0.057 | [1] -0.058 | nilotinib 0.057 | [2] 0.024 | dasatinib 0.022 | [3] -0.015 | [4] 0.049 | [5] 0.032 | tipifarnib 0.015 | mubritinib 0.001 | [6] -0.003 | [7] 0.006 | [8] -0.028 | [9] 0.028 | entinostat -0.025 | vorinostat -0.101 | citarinostat 0.048 | silmitasertib -0.026 | [10] -0.033 | [11] -0.003

TXNRD1 (UniProt Q16881)
UniProt Q16881, sequence (Q16881 whole entry, looked up): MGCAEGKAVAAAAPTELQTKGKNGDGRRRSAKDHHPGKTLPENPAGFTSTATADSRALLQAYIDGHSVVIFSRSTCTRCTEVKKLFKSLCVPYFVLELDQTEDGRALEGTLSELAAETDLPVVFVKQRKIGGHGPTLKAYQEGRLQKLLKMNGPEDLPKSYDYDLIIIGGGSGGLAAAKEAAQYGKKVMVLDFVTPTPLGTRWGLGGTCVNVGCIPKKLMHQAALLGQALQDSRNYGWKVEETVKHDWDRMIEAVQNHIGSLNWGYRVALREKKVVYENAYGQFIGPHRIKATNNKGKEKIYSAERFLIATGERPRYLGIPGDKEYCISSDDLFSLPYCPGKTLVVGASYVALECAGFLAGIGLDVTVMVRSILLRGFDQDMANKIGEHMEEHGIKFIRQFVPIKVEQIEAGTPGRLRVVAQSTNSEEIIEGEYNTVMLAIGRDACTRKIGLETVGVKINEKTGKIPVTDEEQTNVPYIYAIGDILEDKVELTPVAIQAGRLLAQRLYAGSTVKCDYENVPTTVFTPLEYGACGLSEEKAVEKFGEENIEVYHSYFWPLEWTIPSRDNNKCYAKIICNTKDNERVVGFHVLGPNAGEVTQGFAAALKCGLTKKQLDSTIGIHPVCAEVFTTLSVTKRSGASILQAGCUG
inactive: bafetinib -0.012 | [1] -0.011 | nilotinib 0.097 | [2] -0.013 | dasatinib -0.013 | [3] -0.002 | [4] 0.067 | [5] 0.021 | tipifarnib -0.107 | [6] -0.082 | [7] -0.052 | [8] -0.077 | [9] -0.007 | entinostat -0.027 | vorinostat -0.005 | citarinostat 0.017 | silmitasertib -0.036 | [10] -0.122 | [11] 0.006
active: mubritinib 0.225

TOM1L1 (UniProt O75674)
UniProt O75674, sequence (O75674 whole entry, looked up): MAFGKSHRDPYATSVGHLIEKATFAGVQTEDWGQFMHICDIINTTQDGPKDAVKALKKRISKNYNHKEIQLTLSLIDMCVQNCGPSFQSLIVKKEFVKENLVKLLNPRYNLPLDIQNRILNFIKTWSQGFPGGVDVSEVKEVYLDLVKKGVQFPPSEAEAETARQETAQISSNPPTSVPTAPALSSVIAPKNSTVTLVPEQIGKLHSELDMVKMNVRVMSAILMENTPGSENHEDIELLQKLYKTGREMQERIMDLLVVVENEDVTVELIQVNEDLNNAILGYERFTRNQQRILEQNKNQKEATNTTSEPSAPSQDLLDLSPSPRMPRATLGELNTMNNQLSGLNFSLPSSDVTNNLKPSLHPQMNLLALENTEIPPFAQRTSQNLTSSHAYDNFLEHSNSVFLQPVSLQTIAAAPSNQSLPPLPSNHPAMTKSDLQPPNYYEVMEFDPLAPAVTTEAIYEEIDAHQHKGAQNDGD
inactive: bafetinib -0.025 | nilotinib -0.003 | [2] -0.069 | dasatinib -0.04 | [3] 0.087 | [4] 0.031 | [5] 0.032 | tipifarnib 0.06 | mubritinib 0.034 | [6] -0.086 | [7] 0.102 | [8] 0.008 | [9] 0.018 | entinostat -0.034 | vorinostat 0.092 | citarinostat -0.074 | silmitasertib 0.021 | [10] 0.008 | [11] -0.041
active: [1] -0.265
